This is an account of results in paper PMC7819943, “Rice protein-binding microarrays: a tool to detect cis-acting elements near promoter regions in rice”.

The full ranking holds about 68,000 sequences; the median of “fluorescence intensity (a.u.)” is about 9,100, and the highest 2% start at about 16,000. Shown is part of a subset that was picked to be rich in the highest values.

The target in the test is OsWRKY34 (Oryza sativa, UniProt Q0JBA9 1-250). The test is described as follows: protein-binding microarray (RPBM); PBS, 2% BSA, 51.3 ng/ul salmon testes DNA, 50 uM zinc acetate, 200 nM TF, 25 C, 1 h; high values mean tight binding. The following applies: protein: recombinant; tags: N-terminal polyhistidine and DsRed monomer fusion (pET32a); label: CyDye5-dUTP incorporated in the synthesized complementary strand; 3' TTTTT single-stranded linker to array surface; dsDNA, one strand shown. The gist of the method: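 Using Ni–NTA, transcription factors fused N-terminally to polyhistidine and DsRed were purified after expression in E. coli BL21-CodonPlus. These were incubated at 200 nM with a blocked, double-stranded custom Agilent array for 1 h at 25 °C in a buffer containing 50 µM zinc acetate, and the array was washed. The binding signal is per-feature fluorescence intensity (arbitrary units) on an Axon 4000B scanner.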
Sequence of OsWRKY34 (Q0JBA9 entry or part of it): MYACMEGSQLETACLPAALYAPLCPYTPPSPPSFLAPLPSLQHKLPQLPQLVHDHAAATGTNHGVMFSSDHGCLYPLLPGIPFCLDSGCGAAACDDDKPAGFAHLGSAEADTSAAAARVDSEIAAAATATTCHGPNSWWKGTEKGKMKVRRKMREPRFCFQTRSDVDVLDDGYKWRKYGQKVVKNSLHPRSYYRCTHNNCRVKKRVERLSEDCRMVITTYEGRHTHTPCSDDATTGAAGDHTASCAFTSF
For “ACGACGACGACGACGACGCAACCCCGCGGCGCGCGCCGGCCGGAGTCACCTAGTGCAG”, the binding signal was 8430 fluorescence intensity (a.u.).

With “GATCCTATCATTTTCAACGATGTTAAATCGTCACAGGCTTCGGAGTCACCTAGTGCAG”, the binding signal was 8310 fluorescence intensity (a.u.).

For “ACGGCATTTTTCGCCCCTTTTGTCACTGAAACACTTCACCCGGAGTCACCTAGTGCAG”, the binding signal is 8860 fluorescence intensity (a.u.).

On to “TAAACTCGTCTTATCCGCATGATTGTTGACTATAGTATGTCGGAGTCACCTAGTGCAG”, for which the binding signal was 9300 fluorescence intensity (a.u.).

“TATATATATATATATATATATATATATATATATGTGTGTGCGGAGTCACCTAGTGCAG”: the binding signal was 18100 fluorescence intensity (a.u.).

For the sequence “TTTTTTTTTCATCGATGCTTATTTTTTCAGCCTTTACTTTCGGAGTCACCTAGTGCAG”, the binding signal is 8640 fluorescence intensity (a.u.).

Consider “TCATCGCGGGGCGGGGTGTAGCGGGTGCGAAAAGGAGGCGCGGAGTCACCTAGTGCAG”, for which the binding signal was 9910 fluorescence intensity (a.u.).

On to “GTTCCTGATATGTTTTTTTGTTGGTTGCAGGATGGCAAGACGGAGTCACCTAGTGCAG”, for which the binding signal is 8880 fluorescence intensity (a.u.).

For “ACTTTGCTGCCTATTGTAGATTTGTTATAACGTAGTTACTCGGAGTCACCTAGTGCAG”, the binding signal is 10400 fluorescence intensity (a.u.).

As for “TGAGACAAAGCACATTCTACCCAAGGCCAGTTGCACCAACCGGAGTCACCTAGTGCAG”, the binding signal is 8080 fluorescence intensity (a.u.).

Regarding “ACTGTTCGTTTTTCCACTTAAGTTCTGCTTGGTTTTTTTTCGGAGTCACCTAGTGCAG”, the binding signal is 16600 fluorescence intensity (a.u.).

In the case of “AATTAGTTTCTTGCTTCTTCTTTTTTCTTTTCTTTTTCATCGGAGTCACCTAGTGCAG”, the binding signal was 8210 fluorescence intensity (a.u.).

For the sequence “CTTGTAGCTGTAATTCCCTATTGTTGTTTTTCGGTACTGTCGGAGTCACCTAGTGCAG”, the binding signal is 13200 fluorescence intensity (a.u.).

“CTTCTGCTGCTTCTCTCTCTCTCTCTGTGTCTAGTCTACCCGGAGTCACCTAGTGCAG”: the binding signal was 9420 fluorescence intensity (a.u.).

In the case of “TTCTTTTTCGTTTTCTTCTCATTCTTCTTTTTTTTCCTTTCGGAGTCACCTAGTGCAG”, the binding signal was 14300 fluorescence intensity (a.u.).

As to “AGACCAAGCCATATCACCTTATGTAATTTCTTTATGTGCTCGGAGTCACCTAGTGCAG”, the binding signal is 9010 fluorescence intensity (a.u.).

In the case of “GGGAGGAGGAGGAGGAGAAGGGCGGCGGGAGGAGGGGCGACGGAGTCACCTAGTGCAG”, the binding signal was 14000 fluorescence intensity (a.u.).

“CACCATTGGGATGGGTGCCTATTTCTTGGAGACCGTTGACCGGAGTCACCTAGTGCAG”: the binding signal was 17300 fluorescence intensity (a.u.).

In the case of “TGTTATTGTCCTGTATCAGTCCCGTGCTGTTTTTCTCTTTCGGAGTCACCTAGTGCAG”, the binding signal was 13000 fluorescence intensity (a.u.).

Turning to “GTGGGAGTGGCGGTGTCGGGTCCGGAACGAAACGGCGGGGCGGAGTCACCTAGTGCAG”, the binding signal is 10300 fluorescence intensity (a.u.).

In the case of “GTTGTCATTGTCGCGTCGTCACCTCTGATTGCGTCATTCCCGGAGTCACCTAGTGCAG”, the binding signal was 16500 fluorescence intensity (a.u.).

As to “TGGTTTTATAGGCGTGGGGTGTGGAGCTTCGAGGGGAAGGCGGAGTCACCTAGTGCAG”, the binding signal was 13900 fluorescence intensity (a.u.).

With “GGTGAGGTGGTGGTGGTGGTGGTCGGGAAGTGGCGGCGCCCGGAGTCACCTAGTGCAG”, the binding signal was 16100 fluorescence intensity (a.u.).
